This note sets out measurements from ChEMBL document CHEMBL3988442, “University of Dundee, Small-Polar-MMV Screening Library” (2021).

The experiment relates to Trypanosoma brucei. As to the kind of experiment: Trypanosoma brucei 72 hour study. It is filed as functional, organism-based. The arrangement: scale not given: in the data most compounds retested in dose-response had high values.

Structures are written as SMILES. Screen size: about 66,000 compounds; about 960 (1.5%) showed an effect of 50% or more. The full list was thinned out, with strong results kept by preference.

With `Cc1cc(C)c2cc(CNC(C)C)c3nn(C)c(=O)n3c2c1`, where the note is “30.3 µM, […]”, the “Percent Effect” value is reported as 99.68%. As for `O=C(O)C(F)(F)F.O=C([C@H]1C[C@@H]2CCN(c3cccc(F)c3)C[C@H]2O1)N1CCCCO1`, the “Percent Effect” value (30.3 µM, […]) turned out to be -0.6141%.

With `O=C(Nc1cc(CCC2CCN(CCO)CC2)ccn1)c1ccccn1`, where the note is “30.3 µM, […]”, the “Percent Effect” value came to 100.1%.

`CNC(=O)[C@@H]1CCO[C@@H]2CCN(Cc3ccsc3)C[C@H]21.O=C(O)C(F)(F)F`: under “30.3 µM, […]”, the “Percent Effect” value amounted to -300.6%. Turning to `Fc1cccc(N2CCCC3(CN(Cc4ccncc4)CCO3)C2)c1.O=C(O)C(F)(F)F.O=C(O)C(F)(F)F.O=C(O)C(F)(F)F` (stereo not drawn), for the setting “30 µM, 30.03 µM”, the “Percent Effect” value is 7.874%. Same read-out and setting: for `Cn1cc(-c2csc(N3CCSCC3)n2)cn1` the value was -20.97%.

For `COCC1CN(Cc2ccoc2)Cc2nn(C)cc21.O=C(O)C(F)(F)F` (stereo not drawn), the “Percent Effect” value (30 µM, 30.03 µM) was 26.18%. Regarding `CC(C)CS(=O)(=O)N1C[C@H]2C[C@H](C(=O)N3CCN(C)CC3)[C@@H](C1)O2.O=C(O)C(F)(F)F`, the “Percent Effect” value (30.3 µM, […]) is listed as -51.72%. Same read-out and setting: for `c1ccc(-c2n[nH]c(CCNc3nnc(C4CCC4)o3)n2)cc1` the value was 99.86%; for `CC(C)CN(Cc1nc2c(cnn2C)c(=O)[nH]1)CC(C)C`, 3.745%.

As to `Cc1cc(CNC(=O)c2cc(NC(=O)C(C)C)ccc2Cl)no1`, the “Percent Effect” value (30.3 µM, […]) is recorded as -13.13%. For `Cc1c(C)n(Cc2ccccn2)c2nc3c(c(N)c12)CCCC3`, the “Percent Effect” value (30 µM, 30.03 µM) is given as 14.96%.

For the compound `CC(NC(=O)NCc1cc(Br)cs1)c1ccccn1` (stereo not drawn), for the setting “10 µM”, the “Percent Effect” value was -58.94%. For `COc1ccc(CN2CCC(c3nnc(-c4scnc4C)o3)CC2)cc1`, under “30.3 µM, […]”, the “Percent Effect” value came to 3.062%.

Regarding `CCCn1ncc(-c2ccnc(NC3CCSC3)n2)c1C` (stereo not drawn), the “Percent Effect” value (30.3 µM, […]) amounted to 99.54%. Regarding `CCCn1cc(-c2ccnc(NC3CCCc4ccccc43)n2)c(C)n1` (stereo not drawn), the “Percent Effect” value (30 µM, 30.03 µM) is recorded as 15.8%. Take `CCCn1ncc(-c2ccnc(NC3CCCc4ccccc43)n2)c1C` (stereo not drawn): the “Percent Effect” value (30 µM, 30.03 µM) is recorded as 93.43%.

On to `CCCn1cc(-c2ccnc(NC3CCc4ccccc43)n2)c(C)n1` (stereo not drawn), for which, where the note is “30 µM, 30.03 µM”, the “Percent Effect” value stood at 34.15%. On to `CCCn1ncc(-c2ccnc(NC3CC(C)(C)NC(C)(C)C3)n2)c1C`, for which the “Percent Effect” value (30.3 µM, […]) was 25.37%. In the case of `CCCn1cc(-c2ccnc(NC3CCc4ccccc4C3)n2)c(C)n1` (stereo not drawn), the “Percent Effect” value (30 µM, 30.03 µM) came to 2.067%. For `CCCn1ncc(-c2ccnc(N[C@@H]3C[C@@H]4CC[C@H]3C4)n2)c1C`, where the note is “30.3 µM, […]”, the “Percent Effect” value was found to be 89.15%. With `CCc1cc(N[C@@H]2C[C@H]3CC[C@@H]2C3)n2nccc2n1`, for the setting “30 µM, 30.03 µM”, the “Percent Effect” value turned out to be 24.99%. `Cn1ncc2c(N[C@@H]3C[C@@H]4CC[C@H]3C4)nc(-c3ccncc3)nc21`: under “30.3 µM, […]”, the “Percent Effect” value is listed as -15.13%. With `Cc1ccc(C(=O)N2CCC3(CCN3c3ncccn3)C2)cn1.O=C(O)C(F)(F)F` (stereo not drawn), for the setting “30 µM, 30.03 µM”, the “Percent Effect” value is recorded as -27.47%. On the same count and under the same terms, for `COC(=O)CCN(C)C(=O)c1csc(Cc2ccccc2F)n1` the value was -48.33%; for `O=C(O)C(F)(F)F.O=C(c1ccccc1)N1CCC2(CCCN2c2ncccn2)CC1`, -3.287%. For the compound `CCCN1C[C@H]2CC[C@@H]1CN(Cc1cccc(O)c1)C2`, the “Percent Effect” value (30.3 µM, […]) is given as -137.4%. Still for that read-out and setting: then `Oc1cccc(CN2C[C@H]3CC[C@@H]2CN(Cc2ccc(F)cc2)C3)c1`, with 102.6%. As for `Cc1nnsc1CN1C[C@H]2CC[C@@H]1CN(Cc1ccc(F)cc1)C2`, under “30 µM, 30.03 µM”, the “Percent Effect” value is given as -34.67%. On to `Cc1ccc(CN2CCc3nnc(COCCN(C)C)n3CC2)o1.O=C(O)C(F)(F)F.O=C(O)C(F)(F)F`, for which the “Percent Effect” value (30.3 µM, […]) is given as -5.489%. As for `Cc1ccc2c(n1)N(CC1CC1)CCN(Cc1cnn(C)c1)C2`, the “Percent Effect” value (30.3 µM, […]) is reported as -21.1%. The same measure, in the same setting: for `CN1CCCN(c2nccc(-c3cncnc3C3CCCCC3)n2)CC1` the value was -3.717%; for `CN1CCCN(c2nccc(-c3c[nH]nc3-c3ccncc3)n2)CC1`, 10.61%. Turning to `CN1CCCN(c2nccc(-c3c[nH]nc3C3CCCCC3)n2)CC1`, the “Percent Effect” value (30 µM, 30.03 µM) stood at 98.42%. With `c1cc(-c2c[nH]nc2C2CCCCC2)nc(N2CCCCCC2)n1`, the “Percent Effect” value (30.3 µM, […]) worked out at 99.82%.

On to `Nc1nccc(-c2c[nH]nc2C2CCCCC2)n1`, for which the “Percent Effect” value (30 µM, 30.03 µM) came out at 44.22%. `CN1CCCN(c2nccc(-c3c[nH]c4ccc(Br)cc34)n2)CC1`: the “Percent Effect” value (30.3 µM, […]) was 99.21%. For the compound `NC(=O)C1CCN(c2nccc(-c3c[nH]nc3C3CCCCC3)n2)CC1`, the “Percent Effect” value (30.3 µM, […]) turned out to be 100.2%. With `CN1CCCN(c2nccc(-c3cc(C(=O)O)ccn3)n2)CC1`, the “Percent Effect” value (30 µM, 30.03 µM) is -37.76%. As to `NC(=O)[C@H]1CCCN(c2nccc(-c3c[nH]nc3-c3cccnc3)n2)C1`, under “30.3 µM, […]”, the “Percent Effect” value was -17.38%.

With `CN1CCN(c2nccc(-c3cncnc3C3CCCCC3)n2)CC1`, the “Percent Effect” value (30.3 µM, […]) is on record as -9.341%. On the same count and under the same terms, then `Cc1ccnc(N2CCC(C(N)=O)CC2)n1`, with -17.59%. On the same count and under the same terms, then `c1cc(-c2cn3nccc3nc2C2CCCCC2)nc(N2CCCC2)n1`, with 41.66%; and `Cc1nnsc1C(=O)N1CCCC(n2nnc3cc(F)ccc32)C1` (stereo not drawn), with 2.47%.

Regarding `CC1COCCN1Cc1nc(-c2ccsc2)no1` (stereo not drawn), the “Percent Effect” value is recorded as -0.3401% (30.3 µM, […]) and -39.38% (10 mM, 10 mM as filed; unlikely as a test dose).

With `CC(C)N1CCO[C@@H]2CN(S(=O)(=O)c3cccs3)CC[C@@H]2C1.O=C(O)C(F)(F)F`, the “Percent Effect” value (30.3 µM, […]) is -39.91%. Same read-out and setting: then `COc1ccc(OC)c(CN2CCc3nc4ccsc4c(=O)n3CC2)c1.Cl`, with 12.93%.
